Assay results from PubChem BioAssay AID1259421 (Broad Institute, 2018).
Where “and” joins values, the source holds several entries; their conditions need not be identical. Equal entries are not always repeated. Hit rate of the full screen: of about 6,400 compounds, about 610 (9.5%) were called active. Cut-off read from the data, not from the text of the source: active = activity change below about -70%; inconclusive = no clear call, values can overlap the other calls; inactive = above that. The full list was thinned out, with actives kept by preference. A structure can be active in one record and inactive in another.

assay: Toxoplasma gondii ME49Luc growth in HeLa cells, luciferase, no IFN-y, primary screen (AID 1259421); conditions: T. gondii ME49Luc in HeLa, 72 h, stronger effect = lower value, concentration not given here

SMILES | activity change, negative = inhibition
CCCc1nc(C(C)(C)O)c(C(=O)OCc2oc(=O)oc2C)n1Cc1ccc(-c2ccccc2-c2nn[nH]n2)cc1 | 2.42% (inactive) and 2.73% (inactive)
CC(C)(C(=O)O)c1ccc(C(O)CCCN2CCC(C(O)(c3ccccc3)c3ccccc3)CC2)cc1 (configuration not stated) | 4.73% (inactive) and 3.69% (inactive)
Cn1nnc(-c2ccc(-c3ccc(N4C[C@H](CO)OC4=O)cc3F)cn2)n1 | 60.5% (inactive)
Nc1nc(NCCc2ccc(O)cc2)nc2nc(-c3ccco3)nn12 | -78.9% (active) and -90.1% (active)
O=C(O)Cc1nn(Cc2nc3cc(C(F)(F)F)ccc3s2)c(=O)c2ccccc12 | 19.5% (inactive)
CC[C@@]1(C2O[C@@H](C3O[C@@](O)(CO)[C@H](C)C[C@@H]3C)C[C@@H]2C)CC[C@H]([C@]2(C)CC[C@]3(C[C@H](O)[C@@H](C)[C@@H]([C@@H](C)[C@@H](OC)[C@H](C)C(=O)O)O3)O2)O1 (some centres not stated) | -80.3% (active)
CC(C)C[C@H](NC(=O)[C@@H](NC(=O)c1cccc(-c2ccccc2)n1)[C@@H](C)O)B(O)O | -75.2% (active) and -70.7% (active)
O=C1Cc2c([nH]c3ccc([N+](=O)[O-])cc23)-c2ccccc2N1 | -78% (active)
CCOc1ccc2nc(SCCN3CCOCC3)[nH]c2c1 | 17.7% (inactive)
Nc1nc2c(sc(=O)n2[C@@H]2O[C@H](CO)[C@@H](O)[C@H]2O)c(=O)[nH]1 | -8.34% (inactive)
C[C@H]1[C@H](C)CC[C@]2(C(=O)O)CC[C@]3(C)C(=CCC4[C@@]5(C)C[C@@H](O)[C@H](O)[C@@](C)(CO)C5[C@H](O)C[C@]43C)[C@H]12 (some centres not stated) | -87.6% (active)
O=C(/C=C/c1cccc(S(=O)(=O)Nc2ccccc2)c1)NO | -80.9% (active)
O=C(O)c1ccc(NC2OC(CO)C(O)C(O)C2O)cc1 (configuration not stated) | 4.39% (inactive)
CC/C=C\C/C=C\C/C=C\C/C=C\C/C=C\C/C=C\CCC(=O)OCC | 4.98% (inactive)
C#C[C@]1(O)CC[C@H]2[C@@H]3CCC4=CCCC[C@@H]4[C@H]3C(=C)C[C@@]21CC | 35.3% (inactive)
CC1(C)Oc2ccc(C#N)cc2C(N2CCCC2=O)C1O (configuration not stated) | 4.23% (inactive)
O=c1[nH]c2cc([N+](=O)[O-])c([N+](=O)[O-])cc2[nH]c1=O | 17.4% (inactive) and 5.82% (inactive) and 4.72% (inactive)
CCCc1ncc(C(=O)O)s1 | 6.47% (inactive)
CC(C)(C(=O)O)c1ccc(C(=O)CCCN2CCC(OC(c3ccccc3)c3ccccc3)CC2)cc1 | 6.98% (inactive)
COc1ccc2[nH]c(I)c(CCNC(C)=O)c2c1 | 14.7% (inactive) and -1.11% (inactive)
Cc1nnc(SCC2=C(C(=O)O)N3C(=O)[C@@H](N)[C@H]3SC2)s1 | 2.53% (inactive)
CC1(C)O[C@@H]2CC3C4CCC5=CC(=O)C=C[C@]5(C)C4[C@@H](O)C[C@]3(C)[C@]2(C(=O)CO)O1 (some centres not stated) | 0.966% (inactive)
C[C@H]1CC2C([C@@H](O)C[C@@]3(C)C2CC[C@]3(O)C(=O)COC(=O)CCC(=O)O)[C@@]2(C)C=CC(=O)C=C12 (some centres not stated) | 5.48% (inactive) and 3.76% (inactive)
COc1ccc2cc1Oc1ccc(cc1)C[C@H]1c3cc(c(OC)cc3CCN1C)Oc1c(OC)c(OC)cc3c1[C@H](C2)N(C)CC3 | -77.3% (active) and 18.9% (inactive)
Cn1cnc(=N)c2[nH]cnc21 | 11% (inactive)
CN(C)C(=O)NC1CCC(CCN2CCN(c3cccc(Cl)c3Cl)CC2)CC1 (configuration not stated) | 3.31% (inactive)

SMILES | activity change, negative = inhibition
CC(C)[C@@H](CS(=O)(=O)C(C)C)N1C(=O)[C@@](C)(CC(=O)O)C[C@H](c2cccc(Cl)c2)[C@H]1c1ccc(Cl)cc1 | 5.9% (inactive)
NC(C(=O)O)[C@@H]1CC(Cl)=NO1 (some centres not stated) | -82% (active)
Cc1cc(C)c(N(Cc2ccccc2)S(=O)(=O)c2ccc(OCCNC(=O)c3cc4ccccc4o3)cc2)c(C(=O)NO)c1 | -49.7% (inactive)
COc1ccc(-c2nc3ccc(C4=NNC(=O)CC4C)cc3[nH]2)cc1 (configuration not stated) | 21.8% (inactive)
NC(Cn1ccc(=O)n(Cc2ccccc2C(=O)O)c1=O)C(=O)O (configuration not stated) | 7.15% (inactive)
CNC(=O)CN(CCN(CCN(CC(=O)O)CC(=O)NC)CC(=O)O)CC(=O)O.[Gd] | 9.1% (inactive)
COC(=O)[C@@]12OC[C@]34[C@H]([C@@H](O)[C@@H]1O)[C@@]1(C)CC(=O)C(=O)C(C)[C@@H]1C[C@H]3OC(=O)[C@H](OC(=O)/C=C(\C)C(C)C)[C@@H]24 (some centres not stated) | -83.7% (active)
C[N+](C)(C)[C@@H](Cc1c[nH]c(=S)[nH]1)C(=O)O | 3.37% (inactive)
O=C(Nc1cccc(Cl)c1)c1ccccn1 | 154% (inactive)
CCN(CC)CCOc1ccc(Cc2ccccc2)cc1 | 5.6% (inactive) and 13.5% (inactive)
Cc1c[nH]c(=O)n(CCCN2CCN(c3ccccc3OCC(F)(F)F)CC2)c1=O | 2.85% (inactive) and 2.68% (inactive)
CCNC(=O)C1OC(n2cnc3c(N)nc(NCCc4ccc(CCC(=O)O)cc4)nc32)C(O)C1O (configuration not stated) | 1.12% (inactive)
CCOc1ccc(Cc2nccc3cc(OCC)c(OCC)cc23)cc1OCC | -67.8% (inactive) and -79.8% (active)
COC(=O)Cc1cccn1C | 10.9% (inactive)
CC1(C)O[C@@H]2CC3C4C[C@H](F)C5=CC(=O)C=C[C@]5(C)[C@@]4(F)[C@@H](O)C[C@]3(C)[C@]2(C(=O)CO)O1 (some centres not stated) | -11.6% (inactive)
COc1ccc(Cc2cnc(N)nc2N)cc1OC | 9.87% (inactive)
O=C1N[C@@H]2[C@@H](O)[C@@H](O)[C@H](O)[C@@H](CO)N2C1=O | 11.7% (inactive)
Cc1cc(Oc2ccc3nc(COc4ccc(CC5SC(=O)NC5=O)cc4)n(C)c3c2)cc(C)c1N (configuration not stated) | 12.3% (inactive)
CC(C)(C)c1cc(C(C)(C)C)c(NC(=O)c2c[nH]c3ccccc3c2=O)cc1O | -81.7% (active)
CCCCCC(=O)O[C@]1(C(C)=O)CCC2C3CCC4=CC(=O)CC[C@]4(C)C3CC[C@@]21C (some centres not stated) | -76.9% (active)
COc1cc(OC)c2ccc(=O)oc2c1 | 1.05% (inactive)
CC(=O)N[C@@H](Cc1ccccc1)C(=O)O | 16.5% (inactive)
CCCCCCOc1nsnc1C1=CCCN(C)C1 | -26.8% (inactive)
Cc1nc2c([nH]1)CCN(C(=O)c1ccc(NC(=O)c3ccccc3-c3ccccc3)cc1)c1ccccc1-2 | 24.9% (inactive)
CC1CC2C3CCC4=CC(=O)C=CC4(C)C3(F)C(O)CC2(C)C1(O)C(=O)CO (configuration not stated) | -10.3% (inactive)
C[C@H](NC(=O)Cc1cc(F)cc(F)c1)C(=O)N[C@@H]1C(=O)N(C)c2ccccc2-c2ccccc21 | -81.4% (active)
